This passage reports Potency and outcome results from PubChem BioAssay (NCATS).

Assay [1] addresses Cytochrome P450 3A4 (Homo sapiens) (UniProt P08684). Nature of the assay: qHTS Assay for Inhibitors and Substrates of Cytochrome P450 3A4 (AID 884). Further: nearly all actives have a fitted effect of over 50% in size. Further: potency means the concentration at half of the fitted maximal effect. Put shortly:
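Luminescent readout of luciferin produced by CYP3A4 (20 nM) dealkylation of Luciferin-PPXE, 25 uM (its KM). NADPH-driven reaction ran 60 min at RT after 10 min compound preincubation; data scaled to 57 uM ketoconazole as 100% inhibition.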
(In general: In qHTS, concentration-response curves come from the screen itself.)

Assay [2] can be described thus: Confirmation and Secondary Assay for Modulators of Hemoglobin Beta Chain Splicing at IVS2 654 locus (AID 910). Put shortly: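 HeLa cells stably carrying EGFP interrupted by mutant beta-globin IVS2-654 intron (CMV-driven) were treated with compound for 2 days at 37C; corrected splicing was scored as total peak GFP intensity per well (488 nm excitation, 500-520 nm emission).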

Assay [3] can be described thus: Confirmation and Secondary Assay for Modulators of Hemoglobin Beta Chain Splicing at IVS2 705 locus (AID 930).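 Further: HeLa cells stably expressing the EGFP-705 splicing reporter; GFP fluorescence per well restored by corrected splicing of the IVS2-705 intron in EGFP; series mostly up to about 46 µM.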 Put shortly: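 HeLa cells stably carrying EGFP interrupted by mutant beta-globin intron 2 (IVS2-705) treated 2 days at 37C with compound; 500 nM antisense PNA as control. Correct splicing read as total peak GFP intensity per well by laser-scanning cytometry.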

Assay [4] has as its target Ubiquitin carboxyl-terminal hydrolase 1 (Homo sapiens) (UniProt O94782). Description: Inhibitors of USP1/UAF1: Pilot qHTS (AID 504865). Further: nearly all actives have a fitted effect of over 35% in size. Further: potency means the concentration at half of the fitted maximal effect. Put shortly: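 USP1/UAF1 complex at 1 nM preincubated 15 min at room temperature with compound, then Ub-Rho substrate added at 150 nM final. Fluorescence (480/540 nm) read kinetically in 50 mM HEPES pH 7.8, 0.5 mM EDTA, 1 mM TCEP, 0.1 mg/ml BSA, 0.01% Tween-20.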

Assay [5] has as its target Cytochrome P450 3A4 (Homo sapiens) (UniProt P08684). Description: qHTS Assay for Activators of Cytochrome P450 3A4 (AID 885). Further: nearly all actives have a fitted effect of over 65% in size. Put shortly:
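Luminescent readout of luciferin formed from 25 uM Luciferin-PPXE (KM level) by 20 nM CYP3A4 in 200 mM KPO4, with 60 min NADPH-driven reaction at room temperature after 10 min compound exposure. Ketoconazole (57 uM) defined 100% inhibition.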

Results filed as inconclusive are left out. Entries that show only a call come without a potency. The source made the active and inactive calls. The call rests on the fitted dose curve; in most records, active means well fitted curve in the direction sought with a large enough effect; inconclusive means small, poorly fitted or top-dose-only effect, or another doubt; inactive means no such curve, though single readings can be large; an effect the other way counts as inactive or inconclusive.

Sequence of Ubiquitin carboxyl-terminal hydrolase 1 (Homo sapiens) (O94782 whole entry, looked up): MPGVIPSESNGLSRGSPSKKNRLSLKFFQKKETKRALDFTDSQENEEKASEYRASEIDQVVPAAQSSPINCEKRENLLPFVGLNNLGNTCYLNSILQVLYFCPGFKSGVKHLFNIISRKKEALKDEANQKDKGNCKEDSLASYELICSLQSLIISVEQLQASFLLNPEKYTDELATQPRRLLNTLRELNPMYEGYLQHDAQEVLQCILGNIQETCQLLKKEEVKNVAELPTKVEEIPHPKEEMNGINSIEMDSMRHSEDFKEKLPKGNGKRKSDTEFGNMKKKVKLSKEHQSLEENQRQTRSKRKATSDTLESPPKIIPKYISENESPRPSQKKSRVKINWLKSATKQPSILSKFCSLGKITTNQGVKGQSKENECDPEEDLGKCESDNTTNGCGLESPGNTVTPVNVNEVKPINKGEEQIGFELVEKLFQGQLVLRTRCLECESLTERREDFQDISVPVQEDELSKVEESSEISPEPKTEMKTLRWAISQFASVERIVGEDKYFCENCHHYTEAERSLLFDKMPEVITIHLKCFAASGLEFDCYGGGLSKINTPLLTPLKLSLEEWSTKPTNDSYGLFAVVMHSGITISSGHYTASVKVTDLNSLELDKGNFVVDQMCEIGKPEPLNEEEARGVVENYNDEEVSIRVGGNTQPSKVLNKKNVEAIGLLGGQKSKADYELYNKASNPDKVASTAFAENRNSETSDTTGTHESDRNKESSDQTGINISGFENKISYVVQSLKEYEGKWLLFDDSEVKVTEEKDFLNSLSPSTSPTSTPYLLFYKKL
Sequence of Cytochrome P450 3A4 (Homo sapiens) (P08684 whole entry, looked up): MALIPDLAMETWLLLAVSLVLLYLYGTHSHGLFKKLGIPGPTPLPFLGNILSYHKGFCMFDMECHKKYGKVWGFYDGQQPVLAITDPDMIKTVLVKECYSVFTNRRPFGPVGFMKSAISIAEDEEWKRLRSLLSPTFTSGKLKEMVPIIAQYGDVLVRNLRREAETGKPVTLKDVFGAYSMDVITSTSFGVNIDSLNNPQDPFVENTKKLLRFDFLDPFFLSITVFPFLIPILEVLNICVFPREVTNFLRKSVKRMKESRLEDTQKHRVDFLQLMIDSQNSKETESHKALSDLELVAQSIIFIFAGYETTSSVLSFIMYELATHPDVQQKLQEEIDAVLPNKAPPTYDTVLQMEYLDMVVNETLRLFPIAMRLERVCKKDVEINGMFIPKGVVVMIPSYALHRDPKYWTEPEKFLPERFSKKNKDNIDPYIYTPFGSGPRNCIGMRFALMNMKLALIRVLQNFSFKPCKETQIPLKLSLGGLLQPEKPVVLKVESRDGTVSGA

On to `CC1/C=C/C=C/C=C/C=C/C=C/C=C/C=C/C(OC2OC(C)C(O)C(N)C2O)CC2O[C@@](O)(CC(O)CC(O)C(O)CCC(O)CC(O)CC(=O)OC(C)[C@H](C)C1O)CC(O)C2C(=O)O` (stereo partly specified), for which the Potency entry in assay [1] is “inactive”. Besides, the call in assay [2] and in assay [3] was inactive. In assay [4], the Potency was 56.2 µM (active).

As to `COc1cc2c(cc1OC)C(=O)OC2`, the Potency result in assay [5] and in assay [4] was “inactive” each time. Besides, the call in assay [2] and in assay [3] was inactive.

As to `COc1ccc2cc1Oc1ccc(cc1)CC1c3cc(c(OC)cc3CCN1C)Oc1c(OC)c(OC)cc3c1C(C2)N(C)CC3` (stereo unspecified), the Potency result in assay [1] and in assay [4] was “inactive” in each case. For the same compound, the compound was classed as inactive in assay [3].

For `CC(=O)OCC(=O)[C@@]1(O)CCC2C3CCC4=CC(=O)CC[C@]4(C)C3C(=O)C[C@]21C` (stereo partly specified), the Potency result in assay [1] and in assay [4] was “inactive” each time. The call in assay [3] was inactive.

Turning to `COC(=O)CC1[C@@]2(C)C[C@]34OC5(C)OC6(C7CC(=O)OC(c8ccoc8)[C@]7(C)CCC6(O5)[C@]13C)C(OC(C)=O)[C@]4(OC(C)=O)C2OC(C)=O` (stereo partly specified), the Potency result in assay [5] and in assay [4] was “inactive” in each case. The outcome in assay [2] and in assay [3] was inactive.

Regarding `COc1ccc(-c2cc(=O)c3cc(OC)ccc3o2)cc1`, the Potency entry in assay [5] and in assay [4] was “inactive” throughout. Also, the compound was called inactive in assay [2] and in assay [3].

In the case of `O=C(O)c1cc2ccccc2[nH]1`, the Potency result in assay [1] and in assay [4] was “inactive” in each case. Moreover, the compound was classed as inactive in assay [2] and in assay [3].

With `CN(N=O)C(=O)N[C@H]1C(O)C(O)C(CO)O[C@@H]1O` (stereo partly specified), the Potency result in assay [1] and in assay [4] was “inactive” throughout. Moreover, the call in assay [2] and in assay [3] was inactive.

For `COC(=O)c1c(C)cc(O)cc1O`, the Potency result in assay [5] and in assay [4] was “inactive” each time. In addition, in assay [2], the compound was classed as inactive.

As for `COc1ccc2c(=O)ccoc2c1`, the Potency entry in assay [1] and in assay [4] was “inactive” each time. For the same compound, the result in assay [3] was inactive.

With `COc1cc2ccc(=O)oc2c(OC)c1OC`, the Potency entry in assay [1] and in assay [4] was “inactive” each time. In addition, in assay [3], the call was inactive.

For `C=C1c2cccc(O)c2C(O)=C2C(=O)[C@]3(O)C(O)=C(C(N)=O)C(=O)C(N(C)C)C3C(O)C12` (stereo partly specified), the Potency entry in assay [1] is “inactive”. In addition, the compound was classed as inactive in assay [2] and in assay [3]. The Potency in assay [4] was 39.8 µM (active).

Regarding `C=C1C(=O)OC2C1CC/C(C)=C/CCC1(C)OC21` (stereo unspecified), the Potency result in assay [5] and in assay [4] was “inactive” each time. The result in assay [2] and in assay [3] was inactive.

In the case of `O[N+]1=CC=CCC1=S.On1ccccc1=S.[Zn]`, the Potency result in assay [1] and in assay [4] was “inactive” throughout. For the same compound, the outcome in assay [2] and in assay [3] was inactive.

As to `O=c1c(-c2ccc(O)cc2)coc2c(C3OC(CO)C(O)C(O)C3O)c(O)ccc12` (stereo unspecified), the Potency entry in assay [1] and in assay [4] was “inactive” in each case. Further, the result in assay [2] and in assay [3] was inactive.

As to `Cc1cc(O)cc(=O)o1`, the Potency result in assay [5] and in assay [4] was “inactive” in each case. Also, the compound was called inactive in assay [2].

In the case of `Cc1cc(O)c(C)c(O)c1C(=O)O`, the Potency entry in assay [1] and in assay [4] was “inactive” throughout. For the same compound, the compound was classed as inactive in assay [2] and in assay [3].

On to `Nc1ncnc2c1[nH]c(=O)n2C1CC(O)C(CO)O1` (stereo unspecified), for which the Potency entry in assay [1] and in assay [4] was “inactive” throughout. Besides, the result in assay [2] and in assay [3] was inactive.

For the compound `NC(N)=N/N=C\c1c(Cl)cccc1Cl`, the Potency result in assay [1] and in assay [4] was “inactive” in each case. In assay [3], the call was inactive.

Consider `CC1(C)C=Cc2c(cc3occ(-c4ccc5c(c4)OCO5)c(=O)c3c2O)O1`, for which the Potency in assay [1] is 25.1 µM (active). The result in assay [2] and in assay [3] was inactive. Besides, the Potency result in assay [4] was “inactive”.

As to `O=c1c2cc(O)c(O)cc2oc2cc(O)c(C3OC(CO)C(O)C(O)C3O)c(O)c12` (stereo unspecified), the Potency entry in assay [5] and in assay [4] was “inactive” throughout. Also, the compound was classed as inactive in assay [2].

For `O=C1C=CC2=C3c4cc(O)c(O)cc4C[C@]3(O)COC2=C1`, the Potency result in assay [1] and in assay [4] was “inactive” in each case. Further, the compound was called inactive in assay [2] and in assay [3].

As to `COc1cc(C(C)=O)cc(OC)c1O`, the Potency result in assay [1] and in assay [4] was “inactive” throughout. The result in assay [2] and in assay [3] was inactive.

Consider `CC1CCC2C(C)(C)C3CC12CC[C@]3(C)O` (stereo partly specified), for which the Potency result in assay [1] and in assay [4] was “inactive” throughout. Besides, the compound was called inactive in assay [2] and in assay [3].

Turning to `C=C1C([C@@]2(C)C(OC(C)=O)CC(=O)O[C@@](C)(COC(C)=O)C2CC(=O)OC)C(OC=O)C(OC(=O)C(O)C(C)CC)[C@]2(C)C(c3ccoc3)CC(=O)C12O` (stereo partly specified), the Potency result in assay [5] and in assay [4] was “inactive” throughout. Further, the outcome in assay [2] was inactive.
